Results taken from PubChem BioAssay.
Calls of active or inactive are those of the source. Unless noted, no stated cut-off is given here; in the data, active means inhibition above about 33%; inactive means the rest.

molecular target: Steroidogenic factor 1 (Homo sapiens) (UniProt Q13285); assay: SF1 (NR5A1) inverse agonists, counter-screen for LRH-1 inverse agonist project, cell-based, luminescence, high throughput (AID 651614; in the data active means inhibition above about 44%;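 further: cells cotransfected with StAR promoter reporter and SF1 expression vector; 0% = vehicle on cells with receptor and 100% = vehicle on cells lacking receptor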); details: cell-based SF1 luciferase reporter, at 3.6 µM, stronger effect = higher value
Sequence (Q13285 whole entry, looked up): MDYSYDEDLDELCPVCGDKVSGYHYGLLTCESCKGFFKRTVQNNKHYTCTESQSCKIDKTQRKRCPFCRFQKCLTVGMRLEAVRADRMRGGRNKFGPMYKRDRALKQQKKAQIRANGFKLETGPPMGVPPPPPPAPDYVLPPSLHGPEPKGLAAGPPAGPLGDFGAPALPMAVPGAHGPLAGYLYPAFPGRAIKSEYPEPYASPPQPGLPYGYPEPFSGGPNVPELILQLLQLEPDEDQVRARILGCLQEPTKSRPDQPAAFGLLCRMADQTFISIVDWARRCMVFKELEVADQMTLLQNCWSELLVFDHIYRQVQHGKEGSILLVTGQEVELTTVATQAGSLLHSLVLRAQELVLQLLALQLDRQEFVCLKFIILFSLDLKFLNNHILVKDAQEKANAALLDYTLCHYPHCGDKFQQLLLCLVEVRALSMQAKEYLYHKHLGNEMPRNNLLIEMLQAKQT

Question: Which inhibition does the source give for `COc1ccc(/C=N/n2c(SC)nnc2-c2ccccc2)c(OC)c1OC` here?
Answer: 54.4% (active)

Question: Which inhibition does the source give for `CC(=O)Nc1cc(-c2cccc(NS(C)(=O)=O)c2)cn2c(-c3ccccc3)cnc12` here?
Answer: 34.3% (inactive)

Question: Which inhibition does the source give for `Cc1ccc(S(=O)(=O)NCc2ccncc2)cc1` here?
Answer: 43% (active)

Question: For `c1ccc(-c2nc(NCc3cccnc3)c3oc4ccccc4c3n2)cc1`, which inhibition is on record?
Answer: 60.6% (active)

Question: Which inhibition does the source give for `CC(C)c1cc(NC(=O)CCl)on1` here?
Answer: 51.9% (active)

Question: With `COc1ccc(C2=Nn3c(nnc3-c3ccncc3)SC2)cc1OC` as the compound, how does the inhibition read?
Answer: 39.6% (inactive)

Question: For `CCn1c(=S)sc2c(=O)n(CC(=O)Nc3ccc(Cl)cc3)c(C)nc21`, which inhibition is on record?
Answer: 46.7% (active)

Question: With `COc1ccc2c(c1)CCN(C(=O)CCl)C2C1C(=O)CCCC1=O` (stereo not given) as the compound, how does the inhibition read?
Answer: 54.4% (active)

Question: For `O=C(Cc1c(F)cccc1Cl)Nc1ccncc1`, which inhibition is on record?
Answer: 43.5% (active)

Question: With `CC(=O)ON=C1C=CC(=C(C#N)c2ccccc2)C=C1` as the compound, how does the inhibition read?
Answer: 79.4% (active)

Question: For `O=C(Nc1nnc(C2=COCCO2)o1)c1ccc([N+](=O)[O-])s1`, which inhibition is on record?
Answer: 40.3% (inactive)

Question: For `CC(=O)c1ccc(NC(=O)CSc2nc3[nH]ncc3c(=O)[nH]2)cc1`, which inhibition is on record?
Answer: 50.8% (active)

Question: For `CCCCNC(=O)COC(=O)c1c2c(nc3ccccc13)/C(=C\c1cccs1)CC2`, which inhibition is on record?
Answer: 12.3% (inactive)

Question: With `CCCn1c2c(c(=N)c3c1CCC3)CCCC2` as the compound, how does the inhibition read?
Answer: 55% (active)

Question: For `COc1ccc(S(=O)(=O)Nc2ccc(CC#N)cc2)cc1`, which inhibition is on record?
Answer: 29.7% (inactive)

Question: With `COCCn1c(SCC(=O)Nc2ccc(C(C)=O)cc2)nnc1-c1ccco1` as the compound, how does the inhibition read?
Answer: 37.4% (inactive)

Question: With `CSCc1c(C(=O)Nc2ccccc2N2CCOCC2)oc2ccccc12` as the compound, how does the inhibition read?
Answer: 62.5% (active)

Question: Which inhibition does the source give for `C=CCNC(=S)N/N=C/c1ccc(N(CC)Cc2ccccc2)cc1` here?
Answer: 24.4% (inactive)

Question: For `O=C(Cn1nnc2ccccc2c1=O)Nc1ccc2c(c1)CCC2`, which inhibition is on record?
Answer: 25.6% (inactive)

Question: With `C#Cc1cccc(Nc2nc(NCCOC)nc3ccsc23)c1` as the compound, how does the inhibition read?
Answer: 57.4% (active)

Question: Which inhibition does the source give for `COc1ccc(/C=C2/CSC/C(=C/c3ccc(OC)c(OC)c3)C2=O)cc1OC` here?
Answer: 74.9% (active)

Question: With `COc1cc2c(cc1OC)CN(C(=O)c1ccc([N+](=O)[O-])o1)CC2` as the compound, how does the inhibition read?
Answer: 64.4% (active)

Question: With `C/C(=N\NC(N)=S)c1ccncc1` as the compound, how does the inhibition read?
Answer: 49% (active)

Question: Which inhibition does the source give for `Cc1ccc(C)c(NC(=O)CSc2nc3c(oc4ccccc43)c(=O)n2-c2ccccc2)c1` here?
Answer: 46.7% (active)

Question: With `CCOc1cc(/C=N/Nc2nnc(C)n2N)ccc1O` as the compound, how does the inhibition read?
Answer: 22.2% (inactive)

Question: For `Cc1cc(O)c(/C=N/Nc2cccc(Cl)c2)c(=O)o1`, which inhibition is on record?
Answer: 24.6% (inactive)

Question: Which inhibition does the source give for `Cn1cc(Cl)c(C(=O)OCC(=O)Nc2ccc(S(N)(=O)=O)cc2)n1` here?
Answer: 50.4% (active)

Question: With `O=C(Cc1ccccc1)N/N=C/c1ccc([N+](=O)[O-])s1` as the compound, how does the inhibition read?
Answer: 62.1% (active)

Question: Which inhibition does the source give for `COc1ccc(CCNC(=O)COC(=O)c2cc(Cl)nc(Cl)c2)cc1` here?
Answer: 51.4% (active)

Question: For `C/C(=N\N1CCN(c2ccc(Cl)cc2)CC1)c1cccc([N+](=O)[O-])c1`, which inhibition is on record?
Answer: 21.2% (inactive)

Question: Which inhibition does the source give for `CCCc1nnc(SCC(=O)Nc2ccc(OC)cc2)o1` here?
Answer: 45% (active)

Question: Which inhibition does the source give for `Cc1ccc(S(=O)(=O)N2CCc3ccccc3CC2)cc1` here?
Answer: 56.7% (active)

Question: Which inhibition does the source give for `Oc1cccc(Nc2nc(N3CCOCC3)nc(N3CCOCC3)n2)c1` here?
Answer: 21.6% (inactive)

Question: For `CCS(=O)(=O)N1Cc2cc(C(=O)NCC3CC3)nc(-c3cccc(-c4cccnc4)c3)c2[C@@H]1CCO`, which inhibition is on record?
Answer: 41.8% (inactive)

Question: With `CCOc1ccc2c(c1)sc(N)[n+]2Cc1cc(C)cc2cccnc12` as the compound, how does the inhibition read?
Answer: 32.1% (inactive)

Question: Which inhibition does the source give for `Cc1c(C(=O)N(Cc2ccc(F)cc2)C2CCS(=O)(=O)C2)oc2ccccc12` (stereo not given) here?
Answer: 31.4% (inactive)

Question: For `Cc1ccc(-c2nn3c(C)nnc3s2)cc1NC(=O)c1cccs1`, which inhibition is on record?
Answer: 69.4% (active)

Question: With `O=C(CSc1nnc(Cc2cccs2)n1Cc1ccco1)Nc1ccc(Cl)cc1Cl` as the compound, how does the inhibition read?
Answer: 47.5% (active)

Question: Which inhibition does the source give for `CN(CC(=O)Nc1ccc(N2CCOCC2)cc1)CC(=O)Nc1ccc(N2CCOCC2)cc1` here?
Answer: 54.2% (active)

Question: Which inhibition does the source give for `O=C(Nc1ccccc1Cl)c1ccc([N+](=O)[O-])o1` here?
Answer: 75.9% (active)

system: not listed separately; assay: VP16 transactivation reporter inhibitors, counter-screen for LRH-1 inverse agonist project, cell-based, luminescence, high throughput (AID 651615); details: Gal4-VP16 luciferase reporter cells, at 3.6 µM, stronger effect = higher value

Question: Which inhibition does the source give for `COc1ccc(/C=N/n2c(SC)nnc2-c2ccccc2)c(OC)c1OC` here?
Answer: -31.8% (inactive)

Question: With `CC(=O)Nc1cc(-c2cccc(NS(C)(=O)=O)c2)cn2c(-c3ccccc3)cnc12` as the compound, how does the inhibition read?
Answer: -8.63% (inactive)

Question: With `Cc1ccc(S(=O)(=O)NCc2ccncc2)cc1` as the compound, how does the inhibition read?
Answer: 48.7% (active)

Question: With `c1ccc(-c2nc(NCc3cccnc3)c3oc4ccccc4c3n2)cc1` as the compound, how does the inhibition read?
Answer: -22.9% (inactive)

Question: With `CC(C)c1cc(NC(=O)CCl)on1` as the compound, how does the inhibition read?
Answer: -11.4% (inactive)

Question: Which inhibition does the source give for `COc1ccc(C2=Nn3c(nnc3-c3ccncc3)SC2)cc1OC` here?
Answer: -2.76% (inactive)

Question: For `CCn1c(=S)sc2c(=O)n(CC(=O)Nc3ccc(Cl)cc3)c(C)nc21`, which inhibition is on record?
Answer: 19.1% (inactive)

Question: Which inhibition does the source give for `COc1ccc2c(c1)CCN(C(=O)CCl)C2C1C(=O)CCCC1=O` (stereo not given) here?
Answer: -6.95% (inactive)

Question: For `O=C(Cc1c(F)cccc1Cl)Nc1ccncc1`, which inhibition is on record?
Answer: -7.58% (inactive)

Question: Which inhibition does the source give for `CC(=O)ON=C1C=CC(=C(C#N)c2ccccc2)C=C1` here?
Answer: 20.2% (inactive)

Question: Which inhibition does the source give for `O=C(Nc1nnc(C2=COCCO2)o1)c1ccc([N+](=O)[O-])s1` here?
Answer: -6.2% (inactive)

Question: Which inhibition does the source give for `CC(=O)c1ccc(NC(=O)CSc2nc3[nH]ncc3c(=O)[nH]2)cc1` here?
Answer: -6.29% (inactive)

Question: For `CCCCNC(=O)COC(=O)c1c2c(nc3ccccc13)/C(=C\c1cccs1)CC2`, which inhibition is on record?
Answer: 26.5% (inactive)

Question: With `CCCn1c2c(c(=N)c3c1CCC3)CCCC2` as the compound, how does the inhibition read?
Answer: 44.9% (active)

Question: For `COc1ccc(S(=O)(=O)Nc2ccc(CC#N)cc2)cc1`, which inhibition is on record?
Answer: -0.34% (inactive)

Question: With `COCCn1c(SCC(=O)Nc2ccc(C(C)=O)cc2)nnc1-c1ccco1` as the compound, how does the inhibition read?
Answer: -1.99% (inactive)

Question: With `CSCc1c(C(=O)Nc2ccccc2N2CCOCC2)oc2ccccc12` as the compound, how does the inhibition read?
Answer: 14.2% (inactive)

Question: For `C=CCNC(=S)N/N=C/c1ccc(N(CC)Cc2ccccc2)cc1`, which inhibition is on record?
Answer: 6.68% (inactive)

Question: Which inhibition does the source give for `O=C(Cn1nnc2ccccc2c1=O)Nc1ccc2c(c1)CCC2` here?
Answer: 0.93% (inactive)

Question: Which inhibition does the source give for `C#Cc1cccc(Nc2nc(NCCOC)nc3ccsc23)c1` here?
Answer: 5.35% (inactive)

Question: Which inhibition does the source give for `COc1ccc(/C=C2/CSC/C(=C/c3ccc(OC)c(OC)c3)C2=O)cc1OC` here?
Answer: 76.8% (active)

Question: For `COc1cc2c(cc1OC)CN(C(=O)c1ccc([N+](=O)[O-])o1)CC2`, which inhibition is on record?
Answer: 7.13% (inactive)

Question: Which inhibition does the source give for `C/C(=N\NC(N)=S)c1ccncc1` here?
Answer: 3.01% (inactive)

Question: Which inhibition does the source give for `Cc1ccc(C)c(NC(=O)CSc2nc3c(oc4ccccc43)c(=O)n2-c2ccccc2)c1` here?
Answer: -9.48% (inactive)

Question: Which inhibition does the source give for `CCOc1cc(/C=N/Nc2nnc(C)n2N)ccc1O` here?
Answer: 2.17% (inactive)

Question: Which inhibition does the source give for `Cc1cc(O)c(/C=N/Nc2cccc(Cl)c2)c(=O)o1` here?
Answer: 56% (active)

Question: Which inhibition does the source give for `Cn1cc(Cl)c(C(=O)OCC(=O)Nc2ccc(S(N)(=O)=O)cc2)n1` here?
Answer: -12.4% (inactive)

Question: With `O=C(Cc1ccccc1)N/N=C/c1ccc([N+](=O)[O-])s1` as the compound, how does the inhibition read?
Answer: -9.91% (inactive)

Question: For `COc1ccc(CCNC(=O)COC(=O)c2cc(Cl)nc(Cl)c2)cc1`, which inhibition is on record?
Answer: -2.65% (inactive)

Question: With `C/C(=N\N1CCN(c2ccc(Cl)cc2)CC1)c1cccc([N+](=O)[O-])c1` as the compound, how does the inhibition read?
Answer: 8.61% (inactive)

Question: With `CCCc1nnc(SCC(=O)Nc2ccc(OC)cc2)o1` as the compound, how does the inhibition read?
Answer: -8.5% (inactive)

Question: For `Cc1ccc(S(=O)(=O)N2CCc3ccccc3CC2)cc1`, which inhibition is on record?
Answer: 53.9% (active)

Question: With `Oc1cccc(Nc2nc(N3CCOCC3)nc(N3CCOCC3)n2)c1` as the compound, how does the inhibition read?
Answer: 21% (inactive)

Question: With `CCS(=O)(=O)N1Cc2cc(C(=O)NCC3CC3)nc(-c3cccc(-c4cccnc4)c3)c2[C@@H]1CCO` as the compound, how does the inhibition read?
Answer: -27.8% (inactive)

Question: For `CCOc1ccc2c(c1)sc(N)[n+]2Cc1cc(C)cc2cccnc12`, which inhibition is on record?
Answer: 39.5% (active)

Question: With `Cc1c(C(=O)N(Cc2ccc(F)cc2)C2CCS(=O)(=O)C2)oc2ccccc12` (stereo not given) as the compound, how does the inhibition read?
Answer: -5.18% (inactive)

Question: Which inhibition does the source give for `Cc1ccc(-c2nn3c(C)nnc3s2)cc1NC(=O)c1cccs1` here?
Answer: -15.2% (inactive)

Question: For `O=C(CSc1nnc(Cc2cccs2)n1Cc1ccco1)Nc1ccc(Cl)cc1Cl`, which inhibition is on record?
Answer: 19.1% (inactive)

Question: For `CN(CC(=O)Nc1ccc(N2CCOCC2)cc1)CC(=O)Nc1ccc(N2CCOCC2)cc1`, which inhibition is on record?
Answer: -8.87% (inactive)

Question: For `O=C(Nc1ccccc1Cl)c1ccc([N+](=O)[O-])o1`, which inhibition is on record?
Answer: -5.01% (inactive)
